According to PubChem BioAssay AID1159580 (chemical genetic matrix, 2015):
Among all 5,500 compounds or so, about 2,000 (36%) were called active. Inconclusive results (about 18%) are left out. No stated cut-off is given here; in the data, active means normalized growth mostly below about 0.91 (no sharp cut-off); inconclusive means no clear call, values can overlap the other calls; inactive means mostly above about 0.92. Some of the results follow.

Test: chemical genetic growth profiling, strain panel (AID 1159580);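 further: tested at 20 µM; growth read once vehicle control cultures reached saturation at 30 °C; 1 = growth at the plate median or of vehicle wells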
Conditions: growth OD

Measured: normalized growth

Cc1ccccc1OCC(O)CO (stereo not given)
inactive: S. cerevisiae deletion strains, locus YJR066W, strain TOR1, stronger effect = lower value 0.913 | S. cerevisiae deletion strains, locus YJR075W, strain HOC1, stronger effect = lower value 1.04 | S. cerevisiae deletion strains, locus YKL009W, strain mrt4, stronger effect = lower value 0.987 | S. cerevisiae deletion strains, locus YKL068W, stronger effect = lower value 0.996 | S. cerevisiae deletion strains, locus YKL085W, strain MDH1 (second series), stronger effect = lower value 1.04 | S. cerevisiae deletion strains, locus YKL085W, strain MDH1, stronger effect = lower value 1.04 | S. cerevisiae deletion strains, locus YKL160W, strain elf1, stronger effect = lower value 0.986 | S. cerevisiae deletion strains, locus YKL190W, strain CNB1, stronger effect = lower value 1.01 | S. cerevisiae deletion strains, locus YKR001C, strain vps1, stronger effect = lower value 0.991 | S. cerevisiae deletion strains, locus YKR026C, strain gcn3, stronger effect = lower value 0.928 | S. cerevisiae deletion strains, locus YKR091W, strain srl3, stronger effect = lower value 0.984 | S. cerevisiae deletion strains, locus YLL001W, strain dnm1, stronger effect = lower value 0.985 | S. cerevisiae deletion strains, locus YLL026W, stronger effect = lower value 0.983 | S. cerevisiae deletion strains, locus YLL041C, strain sdh2, stronger effect = lower value 0.985 | S. cerevisiae deletion strains, locus YLR027C, strain aat2, stronger effect = lower value 0.957 | S. cerevisiae deletion strains, locus YLR039C, strain RIC1, stronger effect = lower value 1.02 | S. cerevisiae deletion strains, locus YLR058C, strain SHM2, stronger effect = lower value 1.02 | S. cerevisiae deletion strains, locus YLR102C, strain apc9, stronger effect = lower value 0.991 | S. cerevisiae deletion strains, locus YLR113W, strain HOG1, stronger effect = lower value 0.971 | S. cerevisiae deletion strains, locus YLR221C, strain rsa3, stronger effect = lower value 0.982 | S. cerevisiae deletion strains, locus YLR258W, strain gsy2, stronger effect = lower value 0.98 | S. cerevisiae deletion strains, locus YLR262C, strain YPT6 (second series), stronger effect = lower value 0.973 | S. cerevisiae deletion strains, locus YLR262C, strain YPT6, stronger effect = lower value 1.02 | S. cerevisiae deletion strains, locus YLR268W, strain sec22, stronger effect = lower value 0.996 | S. cerevisiae deletion strains, locus YLR320W, strain mms22, stronger effect = lower value 0.964 | S. cerevisiae deletion strains, locus YLR330W, strain CHS5, stronger effect = lower value 1.01 | S. cerevisiae deletion strains, locus YLR342W, strain FKS1 (second series), stronger effect = lower value 1.04 | S. cerevisiae deletion strains, locus YLR342W, strain FKS1, stronger effect = lower value 0.966 | S. cerevisiae deletion strains, locus YLR357W, strain rsc2, stronger effect = lower value 0.982 | S. cerevisiae deletion strains, locus YLR370C, strain arc18, stronger effect = lower value 0.979 | S. cerevisiae deletion strains, locus YLR371W, strain rom2, stronger effect = lower value 0.992 | S. cerevisiae deletion strains, locus YLR384C, strain iki3, stronger effect = lower value 0.992 | S. cerevisiae deletion strains, locus YLR418C, strain cdc73, stronger effect = lower value 1.01 | S. cerevisiae deletion strains, locus YML016C, strain PPZ1, stronger effect = lower value 1.02 | S. cerevisiae deletion strains, locus YML032C, strain rad52, stronger effect = lower value 0.992 | S. cerevisiae deletion strains, locus YML120C, strain ndi1, stronger effect = lower value 0.965 | S. cerevisiae deletion strains, locus YML124C, strain tub3, stronger effect = lower value 0.993 | S. cerevisiae deletion strains, locus YMR058W, strain fet3, stronger effect = lower value 0.98 | S. cerevisiae deletion strains, locus YMR078C, strain ctf18, stronger effect = lower value 0.995 | S. cerevisiae deletion strains, locus YMR125W, strain sto1, stronger effect = lower value 0.953 | S. cerevisiae deletion strains, locus YMR129W, stronger effect = lower value 0.99 | S. cerevisiae deletion strains, locus YMR205C, strain PFK2, stronger effect = lower value 0.975 | S. cerevisiae deletion strains, locus YMR223W, strain ubp8, stronger effect = lower value 0.991 | S. cerevisiae deletion strains, locus YMR231W, strain pep5, stronger effect = lower value 0.988 | S. cerevisiae deletion strains, locus YMR263W, strain SAP30, stronger effect = lower value 1.03 | S. cerevisiae deletion strains, locus YMR307W, strain GAS1, stronger effect = lower value 1.09 | S. cerevisiae deletion strains, locus YNL067W, strain RPL9B, stronger effect = lower value 1.03 | S. cerevisiae deletion strains, locus YNL071W, strain lat1, stronger effect = lower value 0.977 | S. cerevisiae deletion strains, locus YNL183C, strain NPR1, stronger effect = lower value 0.919 | S. cerevisiae deletion strains, locus YNL209W, strain ssb2, stronger effect = lower value 0.984 | S. cerevisiae deletion strains, locus YNL233W, strain BNI4, stronger effect = lower value 1.04 | S. cerevisiae deletion strains, locus YNL248C, strain rpa49, stronger effect = lower value 0.977 | S. cerevisiae deletion strains, locus YNL250W, strain rad50, stronger effect = lower value 0.995 | S. cerevisiae deletion strains, locus YNL271C, strain bni1, stronger effect = lower value 0.989 | S. cerevisiae deletion strains, locus YNL298W, strain CLA4, stronger effect = lower value 0.993 | S. cerevisiae deletion strains, locus YNL307C, strain MCK1, stronger effect = lower value 0.994 | S. cerevisiae deletion strains, locus YNL322C, strain KRE1 (second series), stronger effect = lower value 0.979 | S. cerevisiae deletion strains, locus YNL322C, strain KRE1, stronger effect = lower value 1.01 | S. cerevisiae deletion strains, locus YNR049C, strain mso1, stronger effect = lower value 0.955 | S. cerevisiae deletion strains, locus YNR052C, strain pop2, stronger effect = lower value 0.991 | S. cerevisiae deletion strains, locus YOL006C, strain TOP1, stronger effect = lower value 1.11 | S. cerevisiae deletion strains, locus YOL012C, strain htz1 0.987 | S. cerevisiae deletion strains, locus YOL147C, strain pex11, stronger effect = lower value 0.992 | S. cerevisiae deletion strains, locus YOR001W, strain rrp6, stronger effect = lower value 0.963 | S. cerevisiae deletion strains, locus YOR061W, strain CKA2, stronger effect = lower value 1.02 | S. cerevisiae deletion strains, locus YOR069W, strain VPS5, stronger effect = lower value 1.01 | S. cerevisiae deletion strains, locus YOR070C, strain gyp1, stronger effect = lower value 0.969 | S. cerevisiae deletion strains, locus YOR080W, strain dia2, stronger effect = lower value 0.968 | S. cerevisiae deletion strains, locus YOR083W, strain WHI5, stronger effect = lower value 0.967 | S. cerevisiae deletion strains, locus YOR106W, strain vam3, stronger effect = lower value 0.96 | S. cerevisiae deletion strains, locus YOR136W, strain idh2, stronger effect = lower value 0.998 | S. cerevisiae deletion strains, locus YOR144C, strain elg1, stronger effect = lower value 0.99 | S. cerevisiae deletion strains, locus YOR184W, strain ser1, stronger effect = lower value 1.01 | S. cerevisiae deletion strains, locus YOR231W, strain MKK1, stronger effect = lower value 0.974 | S. cerevisiae deletion strains, locus YOR265W, strain rbl2, stronger effect = lower value 0.968 | S. cerevisiae deletion strains, locus YOR270C, strain vph1, stronger effect = lower value 0.911 | S. cerevisiae deletion strains, locus YOR290C, strain snf2, stronger effect = lower value 0.969 | S. cerevisiae deletion strains, locus YOR316C, strain cot1, stronger effect = lower value 0.992 | S. cerevisiae deletion strains, locus YPL051W, strain arl3, stronger effect = lower value 0.981 | S. cerevisiae deletion strains, locus YPL055C, strain LGE1, stronger effect = lower value 1.07 | S. cerevisiae deletion strains, locus YPL078C, strain atp4, stronger effect = lower value 0.971 | S. cerevisiae deletion strains, locus YPL106C, strain sse1, stronger effect = lower value 0.958 | S. cerevisiae deletion strains, locus YPL240C, strain hsp82, stronger effect = lower value 0.992 | S. cerevisiae deletion strains, locus YPL256C, strain CLN2, stronger effect = lower value 0.974 | S. cerevisiae deletion strains, locus YPR119W, strain clb2, stronger effect = lower value 0.997 | S. cerevisiae deletion strains, locus YPR141C, strain kar3, stronger effect = lower value 0.989 | S. cerevisiae deletion strains, locus YPR163C, strain tif3, stronger effect = lower value 0.991 | S. cerevisiae deletion strains, locus YPR167C, strain met16, stronger effect = lower value 0.998 | S. cerevisiae deletion strains, strain wtn01, stronger effect = lower value 1 | S. cerevisiae strains, strain wild type, stronger effect = lower value 1.02
